In the library only some 7.8% were active in any assay of this set; here they are far more common.
VACV Venus inh – inhibitors of vaccinia virus (Venus reporter). Vaccinia virus Venus reporter expression, fluorescence. Potency, µM (doses to about 36.5 µM), without a hit: at the highest dose activity change, negative = inhibition, most hits filed as inhibitors. actives 0.46% (n = 330,000). AID 720580; calls by dose curve; tested in A549 cells; also: potency is read from the fitted curve at half-maximal effect; nearly all actives have a fitted effect of over 30% in size
LASV entry inh – inhibitors of Lassa virus binding or cell entry; Lassa virus pseudotype entry inhibition, cell reporter; Potency, µM (series often up to 37.9 µM), for the others: at the highest dose activity change, negative = inhibition, hits mostly inhibitors; actives 1.2% (n = 300,000); AID 540256; calls by dose curve; tested in HEK293 cells; also: potency is read from the fitted curve at half-maximal effect; nearly all actives have a fitted effect of over 50% in size
HCMV inh – inhibitors of human cytomegalovirus; HFF cells, HCMV-luciferase reporter, 72 h; stronger effect = lower value; activity change, negative = inhibition, % at 57.5 µM; actives 4.5% (n = 410,000); in the data active = activity change below about -60%; inconclusive = no clear call, values can overlap the other calls; inactive = above about -39%
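Two-dose cell screen: HFF monolayers treated with compounds and infected with luciferase-expressing HCMV at 1 PFU/cell, 72 h at 37C, then lysed for luciferase measurement.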
Marburg entry inh – Marburg virus entry inhibition; actives 1.8% (n = 300,000); AID 540276; Potency, µM (titrated, usually from 37.8 µM), for the others: at the top dose activity change, negative = inhibition, actives largely listed as inhibitors; Marburg virus pseudotyped entry inhibition, cell reporter; calls by dose curve; tested in HEK293 cells; also: potency is read from the fitted curve at half-maximal effect
Vaccinia mCherry – vaccinia inhibition (mCherry reporter) | Vaccinia virus mCherry reporter infection, fluorescence | Potency, µM (titrated, usually from 36.5 µM), for the others: at the top dose activity change, negative = inhibition, hits mostly inhibitors | actives 0.63% (n = 310,000); calls by dose curve; tested in A549 cells; also: potency is read from the fitted curve at half-maximal effect; nearly all actives have a fitted effect of over 35% in size
HCV inh – blocks hepatitis C virus; Huh7.5.1 HCVcc-Cre infection, luciferase reporter, 44 h; Potency, µM (highest dose often 41.8 µM), without a hit: top-dose activity change, negative = inhibition, actives largely listed as inhibitors; actives 3.4% (n = 340,000); active = well fitted inhibition curve with a large enough effect; inconclusive = small, poorly fitted or top-dose-only effect, or another doubt; inactive = no such curve, though single readings can be large or run the other way; also: potency is read from the fitted curve at half-maximal effect
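A cell-based infection assay in which seeded cells (1,000 per well) receive test compound after 4 h, are inoculated with HCVcc-Cre at approximately 0.5 moi, and are incubated 44 h before luminescence detection.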
* hit, by the source's call; ! = a repeat was not active; [ ] = dose if it differs, or a comment. % is scaled to controls: 0 for no effect and ±100 for the full control effect.

How did NC(=O)c1ccc(Sc2nnc(-c3cccs3)n2CC2CCCO2)c([N+](=O)[O-])c1 (stereo not drawn) do in these assays?
VACV Venus inh: 11.2µM*; LASV entry inh: 15.0%; HCMV inh: 15.5; Marburg entry inh: 24.7%; Vaccinia mCherry: 7.94µM*; HCV inh: 0.8%

How did CCCN(CCC)C(=O)c1oc2ccccc2c1NC(=O)Cc1cccc(OC)c1 do in these assays?
HCMV inh: -5.2; HCV inh: 11.2µM*

What do the screens show for `O=C(Nc1ccccc1Cc1ccccc1)c1ccccc1NS(=O)(=O)c1ccc(Cl)s1`?
VACV Venus inh: inconclusive; LASV entry inh: inconclusive; HCMV inh: -103.5*; Marburg entry inh: inconclusive; Vaccinia mCherry: inconclusive; HCV inh: inconclusive

What do the screens show for `O=C1c2ccccc2NC2(c3ccccc3)c3ccccc3-n3nncc3CN12` (stereo not drawn)?
HCMV inh: 8.7

Results for Cc1ccc(Cl)cc1NC(=O)NCc1cccn1Cc1ccc(F)cc1 ?
VACV Venus inh: inconclusive; LASV entry inh: inconclusive; HCMV inh: -26.3; Marburg entry inh: 10.6%[46.1 µM]; Vaccinia mCherry: inconclusive

What do the screens show for `Cc1c(CC(=O)NCCc2ccc(Cl)cc2)c(=O)oc2c(C)c3occ(C(C)(C)C)c3cc12`?
VACV Venus inh: -12.0%; LASV entry inh: 13.8%[46.1 µM]; HCMV inh: -68.3*; Marburg entry inh: 10.5%[46.1 µM]; Vaccinia mCherry: -21.2%

What do the screens show for `COc1cc(/C=C/c2nc3ccccc3c(=O)n2-c2ccccc2O)ccc1O`?
VACV Venus inh: 20.3%; LASV entry inh: inconclusive; HCMV inh: -82.9*; Marburg entry inh: inconclusive; Vaccinia mCherry: inconclusive; HCV inh: inconclusive

Results for COC(=O)c1c(C(=O)OC)c2c3cc(OC)c(OC)cc3cc([Si](C)(C)C)n2c1C(=O)OC ?
Marburg entry inh: 24.3%[14.2 µM]

Results for O=[N+]([O-])c1ccc2[nH]c3c(c2c1)CCCC3 ?
HCMV inh: inconclusive; HCV inh: 11.2µM*

How did COc1ccccc1CNS(=O)(=O)c1cc(C(=O)Nc2cccc(C(F)(F)F)c2)ccc1F do in these assays?
VACV Venus inh: inconclusive; LASV entry inh: inconclusive; HCMV inh: -66.6*; Vaccinia mCherry: -15.7%

How did O=C(CSC1=NCCS1)N1CCN(c2ccc(Cl)cc2)CC1 do in these assays?
VACV Venus inh: -29.1%; LASV entry inh: -12.3%; HCMV inh: -81.9*; Marburg entry inh: -23.7%[46.1 µM]; Vaccinia mCherry: inconclusive; HCV inh: inconclusive

How did O=C(NCc1ccco1)c1ccccc1NS(=O)(=O)c1ccc(Cl)s1 do in these assays?
VACV Venus inh: -10.1%; LASV entry inh: -17.7%; HCMV inh: -26.1; Marburg entry inh: -20.3%[46.1 µM]; Vaccinia mCherry: -19.3%; HCV inh: 3.7%

How did COc1ccc(CNS(=O)(=O)c2cc(C(=O)Nc3cc(Cl)cc(Cl)c3)ccc2F)cc1 do in these assays?
VACV Venus inh: -19.3%; LASV entry inh: -13.6%[46.1 µM]; HCMV inh: -78.4*; Vaccinia mCherry: inactive

What do the screens show for `CCN(CC)c1ccc(N=C2C=CC(=O)C=C2NC(C)=O)cc1`?
VACV Venus inh: 189.9%; LASV entry inh: 7.7%; HCMV inh: 37.8; Marburg entry inh: inconclusive; Vaccinia mCherry: 58.5%; HCV inh: -4.5%

What do the screens show for `COC(=O)c1oc2ccc(Br)cc2c1NC(=O)CCN1CCOCC1`?
LASV entry inh: 2.8%; HCMV inh: -14.4; Marburg entry inh: inconclusive; HCV inh: 2.4%

What do the screens show for `O=C(Nc1cc(Cl)cc(Cl)c1)c1ccc(F)c(S(=O)(=O)NCc2ccccc2Cl)c1`?
VACV Venus inh: -20.8%; LASV entry inh: -17.7%[46.1 µM]; HCMV inh: -98.5*; Vaccinia mCherry: -22.9%

Results for c1ccc(-c2cn3c4c(sc3n2)CCCC4)cc1 ?
VACV Venus inh: -16.1%; LASV entry inh: inconclusive; HCMV inh: inconclusive; Marburg entry inh: 1.12µM*; Vaccinia mCherry: -6.1%; HCV inh: -7.8%

How did CC(C)[C@H](NC(=O)c1ccccc1)C(=O)OCC(=O)/C=C1/N(C)c2ccccc2C1(C)C do in these assays?
LASV entry inh: -20.5%; HCMV inh: -68.0*; Marburg entry inh: -40.5%; HCV inh: inconclusive

Results for CN(C)c1ccc(CNc2nc(-c3ccco3)nn2S(=O)(=O)c2ccc(Cl)cc2)cc1 ?
VACV Venus inh: 7.0%; LASV entry inh: 2.9%[46.1 µM]; HCMV inh: 76.3; Marburg entry inh: inconclusive; Vaccinia mCherry: -18.6%

What do the screens show for `CC[n+]1c(/C=C2/C=C(C)CC(C)(C)C2)sc2ccc(OC)cc21`?
VACV Venus inh: 3.9%; LASV entry inh: inconclusive; HCMV inh: -86.5*; Marburg entry inh: inconclusive; HCV inh: inconclusive

How did Cc1ccc(C(=O)Nc2ccc(Br)cc2)cc1S(=O)(=O)NCc1ccccc1 do in these assays?
VACV Venus inh: inconclusive; LASV entry inh: inconclusive; HCMV inh: -69.1*; Vaccinia mCherry: inconclusive

Results for OCCN=C1CCCc2c1[nH]c1ccc(Br)cc21 ?
VACV Venus inh: -21.1%; LASV entry inh: -7.7%; HCMV inh: -13.0; Marburg entry inh: 1.0%; Vaccinia mCherry: -17.4%[1.46 µM]; HCV inh: 5.62µM*

What do the screens show for `COc1ccc2oc(C(=O)c3ccccc3)c(NC(=O)CN3CCN(C)CC3)c2c1`?
VACV Venus inh: -9.7%; LASV entry inh: 1.6%; HCMV inh: inconclusive; Marburg entry inh: -5.8%; Vaccinia mCherry: -19.5%; HCV inh: 1.5%

How did COc1ccc(CN(C)Cc2nc(Cc3cccc(F)c3)no2)c2cccnc12 do in these assays?
VACV Venus inh: inconclusive; LASV entry inh: inconclusive; HCMV inh: -82.2*; Marburg entry inh: inconclusive; Vaccinia mCherry: inconclusive; HCV inh: 10µM*

What do the screens show for `O=C(Nc1cc(Cl)cc(Cl)c1)c1ccc(F)c(S(=O)(=O)NC2CCCCC2)c1`?
VACV Venus inh: -23.3%; LASV entry inh: -3.4%[46.1 µM]; HCMV inh: -20.7; Vaccinia mCherry: -7.1%

How did CCN1C(=NCCc2ccccn2)NC(c2cccc(C(F)(F)F)c2)C(C(=O)OC)=C1C (stereo not drawn) do in these assays?
LASV entry inh: inconclusive; Marburg entry inh: -20.4%[14.2 µM]

What do the screens show for `CCOC(=O)c1c(-c2ccc(OC)c(OC)c2)csc1NC(=O)c1ccc(C)cc1`?
VACV Venus inh: 0.8%; LASV entry inh: -15.0%[46.1 µM]; HCMV inh: -5.9; Marburg entry inh: -2.3%[46.1 µM]; Vaccinia mCherry: -11.3%

Results for O=C1/C(=C/c2ccc(Br)cc2)Oc2cc(O)ccc21 ?
VACV Venus inh: -3.1%; LASV entry inh: 20.0%[46.1 µM]; HCMV inh: 0.0; Marburg entry inh: inconclusive; Vaccinia mCherry: -6.3%; HCV inh: -5.1%

What do the screens show for `COc1cccc(CN2C(=O)NC(C)(C3CCN(Cc4ccc(C)o4)CC3)C2=O)c1OC` (stereo not drawn)?
VACV Venus inh: -20.3%; Vaccinia mCherry: -24.0%

Results for CCOc1ccc(NC(=O)CSc2nnc(-c3ccncc3)n2-c2ccccc2)cc1 ?
VACV Venus inh: 3.1%; LASV entry inh: 6.6%[46.1 µM]; HCMV inh: -7.0; Vaccinia mCherry: -10.4%

Screening results: PubChem BioAssay, National Center for Advancing Translational Sciences (NCATS)
